Test results reported in PubChem BioAssay (NCI).
About 79,000 compounds went through this panel and 15% of them were active in at least one assay; those are over-represented in the sample as a whole. Calls of active or inactive are those of the source. No stated cut-off is given here; in the data, active means growth inhibition above about 70%; inactive means the rest.

Legend:
[1] = NCI Yeast Anticancer Drug Screen. Data for the rad50 strain (AID 155);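 further: 0% = growth of vehicle-only cultures of the same strain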; conditions: S. cerevisiae rad50 strain growth inhibition; at 50.0 µM; hits give high values
Outline: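 DNA repair mutant yeast, compound exposure, growth read-out; inhibition is taken relative to vehicle.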

[2] = NCI Yeast Anticancer Drug Screen. Data for the mec2-1 strain (AID 157); conditions: S. cerevisiae mec2-1 strain, at 50.0 µM, hits give high values
Outline: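 Test agents were screened against the mec2-1 yeast strain, with defined DNA repair or cell cycle alteration. Growth was scored as inhibition against vehicle-only controls.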

[3] = NCI Yeast Anticancer Drug Screen. Data for the sgs1 mgt1 strain (AID 161);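 further: 0% = growth of cultures given vehicle only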; conditions: S. cerevisiae sgs1 mgt1 strain, at 50.0 µM, hits give high values
Outline: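 Inhibition of yeast growth, normalised to vehicle-treated controls, is reported for a strain bearing genetic alterations in DNA damage repair.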

[4] = NCI Yeast Anticancer Drug Screen. Data for the cln2 rad14 strain (AID 165);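 further: 0% = growth equal to vehicle treated cultures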; conditions: S. cerevisiae cln2 rad14 strain, at 50.0 µM, hits give high values
Outline: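 Growth of compound-exposed yeast (cln2 rad14 genotype) measured and expressed as inhibition relative to vehicle.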

[5] = NCI Yeast Anticancer Drug Screen. Data for the bub3 strain (AID 167); conditions: S. cerevisiae bub3 mutant strain, at 50.0 µM, hits give high values
Outline: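 In this screen, a yeast mutant lacking normal mitotic checkpoint function is challenged with compound. Relative growth versus vehicle gives the inhibition value.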

[6] = NCI Yeast Anticancer Drug Screen. Data for the mlh1 rad18 strain (AID 175); conditions: S. cerevisiae mlh1 rad18 strain growth inhibition; at 50.0 µM; hits give high values
Outline: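 In this whole-cell yeast screen, a strain with altered DNA damage repair is challenged with compound, and its growth is measured against matched vehicle-treated controls.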

Measured: growth inhibition

O=C1C2C3C=C4c5ccccc5N(c5ccccc5)C4([C@@H]2C(=O)N1c1ccc(F)cc1)[C@H]1C(=O)N(c2ccc(F)cc2)C(=O)[C@@H]31 (some centres undefined)
inactive: [1] 35% | [2] 23.6% | [3] 11.5% | [4] 40.1% | [5] 21.4% | [6] 34.9%

NC(N)=NS(=O)(=O)c1ccc(Nc2c3ccccc3nc3c(C(=O)N4CCN(CCO)CC4)cccc23)cc1
inactive: [1] -0.4% | [2] -7.8% | [3] 2.95% | [4] 22.4% | [5] -5% | [6] -11.2%

O=C(O)CNC(CO)(CO)CO
inactive: [1] -55% | [2] -60.8% | [3] -36% | [4] -19.8% | [5] -10.8% | [6] -43%

OC(c1ccoc1)c1cc2ccccc2s1 (centres undefined)
inactive: [1] 65% | [2] 23.2% | [3] 52.5% | [4] 22.2% | [5] 21.6% | [6] 36.7%

Cc1ccc2c(=O)cc(-c3ccccc3)[nH]c2n1
inactive: [1] -48% | [2] -57% | [3] -42.1% | [4] 11.8% | [5] -59.1% | [6] -41.1%

O=C1OC([C@H](O)c2cccnc2)c2ccccc21 (some centres undefined)
inactive: [1] -17.1% | [2] -24.9% | [3] -39.4% | [4] -22.9% | [5] -26.1% | [6] -21.6%

CCN(CC)Cc1cc(OC)c(OC)c(OC)c1
inactive: [1] -8.3% | [2] -14.5% | [3] -6.6% | [4] -50.9% | [5] 7% | [6] -18.1%

FC(F)(F)C[P+](c1ccccc1)(c1ccccc1)c1ccccc1
inactive: [1] 40.9% | [2] 13.1% | [3] 15.3% | [4] 16.9% | [5] 11.5% | [6] 26%

O=C(Nc1cccc(Cl)c1)Sc1c(Cl)c(Cl)c(Cl)c(Cl)c1Cl
inactive: [1] 24.4% | [2] 17.3% | [3] 26.4% | [4] 29.2% | [5] 7.3% | [6] 34.8%

CC1(C)C2CCC1C(=O)C(C=O)C2 (centres undefined)
inactive: [1] -10.3% | [2] 16.1% | [3] -22.1% | [4] 32.5% | [5] -40.2% | [6] -41.8%

COc1ccc(N=C2[Se]C(=NC(=O)c3ccccc3)N(c3ccc(OC)cc3)C2=Nc2ccc(OC)cc2)cc1
inactive: [1] 13.1% | [2] -25.5% | [3] -22.2% | [4] -36% | [5] 1.3% | [6] -7.95%

CCOC(=O)C(C#N)=C1CC(C)OC(C)C1 (centres undefined)
inactive: [1] 12.3% | [2] 0.65% | [3] 5.85% | [4] -33.6% | [5] 17.4% | [6] 4.15%

Cc1cc[n+](Cc2ccccc2Cl)c(C)c1
inactive: [1] 19% | [2] 2.25% | [3] 14% | [4] -4.15% | [5] 2.05% | [6] 4.9%

CNc1nc(N)nc(N)c1N1CCN(c2ccc(C(=O)O)cc2)CC1
inactive: [1] 13.3% | [2] -0.8% | [3] 19.8% | [4] 9.95% | [5] 17.2% | [6] 16.6%

CC1SC2(C(=O)N(CN3CCCCC3)c3ccccc32)N(c2ccccc2)C1=O (centres undefined)
inactive: [1] 15.4% | [2] -0.45% | [3] -30.9% | [4] -0.8% | [5] 3.9% | [6] -0.1%

O=C(Nc1ncc([N+](=O)[O-])s1)c1cc(Cl)cc(Cl)c1
active: [3] 77.9% | [6] 74.3%
inactive: [1] 60.5% | [2] 61% | [4] 53% | [5] 57.5%

CC(C)(O)C1OCC(C2CCC3(C)C4=CCC5C(C)(C)C(O)CCC5(C)C4CCC23C)CC1O (centres undefined)
inactive: [1] 23.7% | [2] 27.6% | [3] 34.8% | [4] 42.6% | [5] 21.5% | [6] 4.75%

Brc1ccc(C(c2ccc(Br)cc2)C(Br)(Br)Br)cc1
inactive: [1] 2.8% | [2] 3.75% | [3] 1.9% | [4] -12.9% | [5] 1.5% | [6] 8.2%

C[N+](C)(CCO)CCN1c2ccccc2Sc2ccccc21
inactive: [1] -3.1% | [2] -17.5% | [3] 10.2% | [4] -23.6% | [5] -14.6% | [6] -3.7%

O=C(O)C(CBr)c1ccccc1 (centres undefined)
inactive: [1] 6.7% | [2] 7.2% | [3] -0.55% | [4] 13.2% | [5] 0.05% | [6] 0.5%

Cc1ccnc(=O)[nH]1
inactive: [1] -2.45% | [2] -0.2% | [3] 11.8% | [4] 8.45% | [5] 1.75% | [6] 29.9%

CC(=O)Nc1ccccc1-c1nc2cccnc2[nH]c1=O
inactive: [1] -9.6% | [2] 6.15% | [3] 2.65% | [4] -5.35% | [5] -1.85% | [6] -11.9%

CCc1ccc2c(OC(C)=O)c3ccccc3c(OC(C)=O)c2c1
inactive: [1] 36.4% | [2] 41.3% | [3] 33.4% | [4] 18.2% | [5] 46%
active: [6] 74.6%

[Cl][Tb]([Cl])[Cl]
inactive: [1] 16.4% | [2] 8% | [3] 31.8% | [4] 40.1% | [5] 37.2% | [6] 29%

COC(=O)C(C(=O)C(=O)Nc1cccc(O)c1)c1nc2ccc(Cl)cc2[nH]c1=O (centres undefined)
inactive: [1] -19% | [2] -3.95% | [3] -41.3% | [4] 2.55% | [5] -8.65% | [6] -13.9%

C=CC1C(OC2OC(CO)C(O)C(O)C2O)OC=C(C(=O)OC)C1CC1CC(=O)CC(CCc2ccc(O)cc2)O1 (centres undefined)
inactive: [1] 1.8% | [2] -10.1% | [3] -4.9% | [4] 1.45% | [5] -13.9% | [6] -76.2%

CC(C)C(=O)OCCCc1ccccc1
inactive: [1] 11.7% | [2] -5.3% | [3] 1.8% | [4] 7.45% | [5] 21.5% | [6] 12.8%

CC1=NN(c2ccc(S(=O)(=O)O)cc2)C(=O)C1N=Nc1ccc(C)c(S(=O)(=O)Nc2ccccc2)c1 (centres undefined)
inactive: [1] 5.95% | [2] -17.9% | [3] 8% | [4] 15% | [5] 5.45% | [6] 10.8%

CCCC(=O)n1[nH]c(=O)n(-c2ccc(Cl)cc2)c1=O
inactive: [1] 5.15% | [2] -12.3% | [3] 19.8% | [4] 3.25% | [5] -2.1% | [6] -10.3%

NC(CCCCC(=O)O)C(=O)O (centres undefined)
inactive: [1] -30.1% | [2] -22.3% | [3] -12.9% | [4] -38.2% | [5] -11.2% | [6] 0.15%

COc1ccc(N=Nc2sc(N)nc2-c2cccc([N+](=O)[O-])c2)cc1
inactive: [1] 5% | [2] 4.85% | [3] 10.1% | [4] -13.8% | [5] 8.6% | [6] 11.7%

O=C1NC(c2ccccc2)C1N(Cc1ccccc1)Cc1ccccc1 (centres undefined)
inactive: [1] 21.3% | [2] 0.55% | [3] 22.2% | [4] 11.4% | [5] 12.8% | [6] 9.8%

C=CCOC(C)n1c(C)cc(=O)n(C(C)OCC=C)c1=O (centres undefined)
inactive: [1] -56.6% | [2] -26.8% | [3] -46.6% | [4] -38.5% | [5] -44.9% | [6] -29.8%

O=P(O)(O)OC1C(OP(=O)(O)O)C(OP(=O)(O)O)C(OP(=O)(O)O)C(OP(=O)(O)O)C1OP(=O)(O)O.[Zn+2] (centres undefined)
inactive: [1] -24.7% | [2] -4.8% | [3] -16.6% | [4] 9.6% | [5] -23% | [6] -6.2%

NC(=S)N/N=C1/C(=O)N(c2ccccc2)C(=O)C1C(=O)Nc1ccccc1 (centres undefined)
inactive: [1] 46.2% | [2] 16.8% | [3] 38% | [4] 0.9% | [5] -0.25% | [6] 39.1%

Cc1cc(C(C)C)cc(C(C)C)c1
inactive: [1] -6.25% | [2] -13.9% | [3] -9.45% | [4] -4% | [5] -0.85% | [6] 7.95%

COn1nnc2c([N+](=O)[O-])cccc21
inactive: [1] 18.8% | [2] -6% | [3] -3.15% | [4] -22.9% | [5] -16.4% | [6] 5%

COc1ccc(C2=C(OC(=O)N(C)C)c3cccn3-c3cc(Cl)ccc3S2)cc1
inactive: [1] -7.3% | [2] 2% | [3] 1.7% | [4] -1.85% | [5] -0.1% | [6] -5.95%

CC1(C)OC(=O)C(C(N)=O)C1c1ccc(Cl)cc1 (centres undefined)
inactive: [1] 6.15% | [2] 0.8% | [3] -5.65% | [4] -3% | [5] -6.25% | [6] 13.8%
